Hit rate of the full screen: of about 69,000 compounds, about 8,600 (12%) showed an effect of 50% or more. The sample as a whole holds a higher share of strong results than the screen did.
Test system: Plasmodium berghei
Assay: Screen against P. berghei liver stage (PbLuc), transformed with Luciferase, at 10uM
Assay type: functional, HepG2
Conditions: tested at 10 uM

SMILES | INHIBITION [%]
N#CCC1CC(c2ccc(F)cc2)=NO1 (configuration not stated) | 12.6
Clc1cccc2c1CCN(Cc1nc(CC3CC3)no1)C2 | 50.5
Fc1cccc(N2CCCC3(CN(Cc4ccco4)CCO3)C2)c1 (configuration not stated) | 80
Cc1ccc2c(c1)C(=O)NCC1(CCN(C(=O)c3scnc3C)CC1)O2 | 15.9
O=S(=O)(NCC1OCCc2cn(CC3CCOCC3)nc21)C1CC1 (configuration not stated) | 29.8
CCc1n[nH]c(C2CN(C(=O)CCc3cscn3)CCO2)n1 (configuration not stated) | 7.42
CNC(=O)[C@@H]1[C@@H](c2ccccc2)CN2CCN(Cc3cccs3)C[C@H]12 | 41.1
Cc1ccc(CNC(=O)C2CCNC(=O)C2)c(OCCC(C)C)c1 (configuration not stated) | 58.4
CCn1ncc2c1C(COCC1CC1)CN(C(=O)c1ccncn1)C2 (configuration not stated) | 26.4
O=C1CCNc2ncc(-c3ccc(Cl)cc3)cc2CN1C1CC1 | 7.85
CCn1cc(-c2nn3c(C(F)(F)F)nnc3s2)cn1 | -11.4
O=S(=O)(C1CC1)N1CCC[C@]2(C[C@@H](Oc3ccccn3)CO2)C1 | -49.7
O=C(Nc1cccnc1)C1CCCN(c2cc(-n3cccn3)ncn2)C1 (configuration not stated) | 50.2
CC(NC(=O)NCCCN(C)S(C)(=O)=O)c1cccc(Cl)c1 (configuration not stated) | -15.8
Cc1nc(CN2C[C@@H]3CN(C(=O)c4cnccn4)C[C@@H]3C2)cs1 | -13.2
CCN1CCn2cc(CNC(=O)c3cnn(C)c3)nc2C1 | -18.4
CS(=O)(=O)NCCC1CCCCN1C(=O)NCc1ccccn1 (configuration not stated) | 4.13
Cc1ccoc1C(=O)NC1CCN(Cc2cccc3c2OCCO3)CC1 | 52.1
COCc1noc(Cc2cc(Cl)c3c(c2)OCCCO3)n1 | -69.2

SMILES | INHIBITION [%]
FC(F)(F)c1ccccc1CCC1CCCN(Cc2cscn2)C1 (configuration not stated) | 76.7
CC(C)c1nc(CN(C)C2CCN(CCS(C)(=O)=O)C2)no1 (configuration not stated) | 33.7
COc1nccc(C(F)(F)F)c1C(=O)O | 4.12
CN(CC(=O)NCc1ccco1)Cc1nc2c(s1)CCCC2 | 40.8
CCOC(C)c1nccn1Cc1noc(CC)n1 (configuration not stated) | 8.41
COc1cc(N2CCN(CC3CC3)c3nc(C)ccc3C2)ncn1 | 69.3
Cc1ccc(CNC(=O)CN2CCN(CC(O)c3ccco3)CC2)cc1 (configuration not stated) | -1.58
CN(C)Cc1cc(=O)n2c(n1)CN(C(=O)Cc1ccsc1)CCC2 | 33.5
Cc1c(C(C)NC(=O)Nc2ccc(F)cc2F)cnn1C (configuration not stated) | 44.3
CC(NCc1ccc(C(N)=O)cc1)c1ccc(Cl)c(Cl)c1 (configuration not stated) | -29.2
CNC(=O)CNC(=O)Nc1cc(-c2ccccc2)ns1 | 73.3
Fc1ccc(OCc2noc(CN3CCc4cncnc4C3)n2)cc1 | 50.4
O=C1COC2(CCN(c3ncccn3)CC2)CN1Cc1ccccn1 | -6.21
CC(C)n1nc(Cn2cccc2)c2c1CN(Cc1ccoc1)C2 | 54.1
CCOc1ccc(C(C)NC(=O)N2CCC(C(N)=O)CC2)cc1OC (configuration not stated) | 47.4
Cn1nccc1-c1nc2c(cc1C(=O)O)CCN(C(=O)C1CC1)CC2 | 72.3
[O-][S+](CCN1CCc2[nH]nc(C(F)(F)F)c2C1)c1ccccc1 (configuration not stated) | 36.3
COC1C[C@@H]2CN(C(=O)c3ccc(C)s3)C[C@@H]2C1 (some centres not stated) | -16.55
c1coc(CN2C[C@H](OCC3CCOCC3)[C@H]3COC[C@H]32)c1 | 21

SMILES | INHIBITION [%]
COc1cc(N2C[C@H]3CCC[C@@H](CN(C)C)[C@H]3C2)ncn1 | 32.2
O=C(NCc1cc[nH]n1)N1CCC(Oc2ccccc2Cl)CC1 | 50.2
CN1CCC(Cc2cnc3ccccc3c2)C1 (configuration not stated) | 45.2
C[S+]([O-])c1cccc(NC(=O)N[C@H](CCO)c2ccccc2)c1 (some centres not stated) | 11.5
O[C@H]1COCCN(Cc2cccc(C(F)(F)F)c2)C1 | -4.82
CN1CC2(CCC(C(=O)N3CCOCC3)CC2)Oc2ccccc2C1=O (configuration not stated) | -3.58
CC(Cn1cccn1)NC(=O)NCc1cccnc1OC(C)C (configuration not stated) | 11.2
Cn1c(C2CC2)nc2c1CCN(Cc1nc(Cc3ccccc3)no1)C2 | 34.7
CC(C)c1noc(CCC(=O)NC(C)c2ccccn2)n1 (configuration not stated) | -40.96
Cc1ccc(CN2CCO[C@@H]3[C@@H](OCc4cccnc4)CC[C@@H]32)o1 | 26.5
CCCOC(=O)N1CCCn2nc(C(=O)Nc3ccccc3)cc2C1 | -34.4
COc1ccc2nnc(CCCC(=O)Nc3nc4c(s3)CCC4)n2n1 | 38.4
CCOCC1c2c(cnn2C)CCN1C(=O)c1cc(C)on1 (configuration not stated) | 37.6
CCc1nc(CN2CCCN(C(=O)CC(F)(F)F)CC2)cs1 | -19.4
Cc1ccc(NC2CCN(C(=O)Cc3ccc(C)s3)CC2)nn1 | 27.8
CCCS(=O)(=O)CC(=O)Nc1cc(CC(C)(C)C)n[nH]1 | -45.9
CC1=Nc2c(c(=O)[nH]n2C(C)C)C(c2ccsc2)S1 (configuration not stated) | 30
CCOc1ccccc1N1CCN(c2nnc(C)o2)CC1 | 7.4
COCCC(=O)N1CCCC2(CCN(c3ccccc3)C2=O)C1 (configuration not stated) | -3.58
